# In PubChem BioAssay (NCI):
# Compounds without any hit were thinned out: in the full panel of roughly 83,000, 20% have a hit.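 Cell lines were cultured in 96-well plates, exposed to a single compound concentration, and assessed for percent growth 48 hours later.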 Active and inactive are the calls of the source. The calls were made as follows: active = growth percent below 10; inactive = the rest.
# System: SK-MEL-2 melanoma
# Assay: NCI-60 one-dose screen, 48 h (100 = growth as untreated, 0 = no growth, -100 = all killed)
# Details: 10 µM unless noted
row,SMILES,growth
1,Nc1c(C(=O)Nc2cccc3ccccc23)sc2nc3c(cc12)COCC3,49.1% (inactive)
2,CN(C)C(CNc1oc(-c2cccc3ccccc23)nc1C#N)c1ccco1 (centres undefined),95.9% (inactive)
3,Cc1cnc(-c2ccc(-c3ccc(NC(=O)Nc4c(F)cc(F)cc4F)cc3F)c3c2C(=O)NC3)[nH]1,58.1% (inactive)
4,COc1ccc(-c2cc(C(=O)N3N=C(c4ccc(N)cc4)CC3c3ccc(OC)cc3)c3cc(OC)ccc3n2)cc1 (centres undefined),64.5% (inactive)
5,COc1cc([C@H](C)c2ccc3ccccc3c2)cc(OC)c1OC,28.3% (inactive)
6,O=c1nc(-c2ccccc2)c2cc(-c3ccc(N4CCCC4)nc3)ccc2[nH]1,37.5% (inactive)
7,Cc1cccc2nc3c(n12)C(=O)C(=O)c1ccccc1-3,81.2% (inactive)
8,CC(=O)Nc1c(C(=O)Nc2ccccc2)sc2nc3c(cc12)C(OC(C)=O)CCC3 (centres undefined),89.8% (inactive)
9,CCN1CCN(c2ccc(NC(=O)Nc3nc4ccc(-c5ccccc5OC)cc4s3)cc2)CC1,-65.5% (active)
10,Cc1cc(Cl)cc(CN(Cc2ccccc2)Cc2c(O)ccc3ccccc23)c1O,91% (inactive)
11,COC1=CC=CC2(OC)C3(O)CCCc4cccc(c43)N3C(=O)COC132 (centres undefined),93.9% (inactive)
12,C=C1C(=O)O[C@H]2[C@H]1CC/C(COC(=O)N1CCC[C@H]1C(=O)Nc1ccc(OC)c(C(N)=O)c1O)=C\CC[C@@]1(C)O[C@@H]21,66.5% (inactive)
13,Cc1cc(C)nc(NS(=O)(=O)c2ccc(Nc3ccc4c5c(n(CCCN(C)C)c(=O)c4c3)-c3ccccc3C5=O)cc2)n1,108% (inactive)
14,COc1cc(NC(=O)c2cc(O)c(C/C=C(\C)CCC=C(C)C)c(O)c2)cc2c1O[C@]1(C)CC[C@@H](O)C(C)(C)[C@H]1C2,-5.49% (active)
15,CCCCCCN1C(=O)CN=C1Nc1ccc2cc3ccc(NC4=NCC(=O)N4CCCCCC)cc3nc2c1,79.9% (inactive)
16,Nc1ccc(C2=NN(C(=O)c3cc(-c4ccc(Cl)cc4)nc4ccccc34)C(c3ccccc3)C2)cc1 (centres undefined),37.1% (inactive)
17,CN(CCC#N)C(=O)Nc1ccccc1,98.7% (inactive)
18,C=C(C)[C@@H]1CC[C@]2(C(=O)OCCCC[P+](c3ccccc3)(c3ccccc3)c3ccccc3)CC[C@]3(C)[C@H](CC[C@@H]4[C@@]5(C)CC[C@H](OC(=O)C(Cl)Cl)C(C)(C)[C@@H]5CC[C@]43C)[C@@H]12,-67.5% (active)
19,CSc1cccc(NC(=O)Nc2nc3c(C)cccc3s2)c1,98.5% (inactive)
20,O=C(O)c1cn(C2CC2)c2cc(N3CCN(Cc4nnc(Nc5ccccc5)o4)CC3)c(F)cc2c1=O,101% (inactive)
21,O=C1CS/C(=N/c2nnc(-c3ccc(O)cc3)s2)N1,108% (inactive)
22,COc1ccc2c(c1)C1(C(=O)N2)C(C#N)=C(c2ccccc2)Nc2c1c(-c1ccccc1)nn2-c1ccccc1 (centres undefined),84.9% (inactive)
23,CCN1CCC[C@H]1c1cc(O)c2c(c1OC)C[C@H]1C[C@H]3[C@H](N)C(=O)C(C(N)=O)=C(O)[C@@]3(O)C(=O)C1=C2O,-43.9% (active)
24,O=C(/C(=C/c1ccc([N+](=O)[O-])cc1)SCc1ccccc1)c1ccc(Cl)cc1,84.5% (inactive)
